PubChem BioAssay AID1159580 (chemical genetic matrix, 2015)
Out of some 5,500 compounds screened, about 2,000 (36%) were called active. Another 18% or so got no clear call; they are omitted. Rule as the data show it: active = normalized growth mostly below about 0.91 (no sharp cut-off); inconclusive = no clear call, values can overlap the other calls; inactive = mostly above about 0.92. The list shows a part of the results.

Experiment: chemical genetic growth profiling, strain panel (AID 1159580);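 also: tested at 20 µM; growth read once vehicle control cultures reached saturation at 30 °C; 1 = growth at the plate median or of vehicle wells; lower values mean less growth of the strain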
Settings: S. cerevisiae deletion strains, growth OD

Measured: normalized growth

O=c1ccc2ccc(O)c(O)c2o1
inactive: locus YAL021C, strain ccr4, hits give low values 1.01 | locus YAL026C, strain drs2, hits give low values 1.01 | locus YAL030W, strain snc1, hits give low values 1.01 | locus YAL040C, strain CLN3, hits give low values 0.995 | locus YBL061C, strain skt5, hits give low values 1 | locus YBR009C, strain hhf1, hits give low values 1 | locus YBR023C, strain chs3, hits give low values 1 | locus YBR171W, strain sec66, hits give low values 1 | locus YBR231C, strain swc5, hits give low values 0.98 | locus YBR279W, strain paf1, hits give low values 1.01 | locus YCL011C, strain gbp2, hits give low values 1.03 | locus YCL016C, strain dcc1, hits give low values 0.996 | locus YCL061C, strain MRC1 (second series), hits give low values 0.999 | locus YCL069W, strain vba3, hits give low values 1.01 | locus YCR088W, strain abp1, hits give low values 1.01 | locus YDL005C, strain med2, hits give low values 1 | locus YDL040C, strain nat1, hits give low values 1.01 | locus YDR001C, strain nth1, hits give low values 1.02 | locus YDR069C, strain doa4, hits give low values 0.982 | locus YDR137W, strain rgp1, hits give low values 0.982 | locus YDR150W, strain NUM1, hits give low values 0.998 | locus YDR159W, strain sac3, hits give low values 0.966 | locus YDR195W, strain ref2 0.989 | locus YDR297W, strain sur2, hits give low values 1 | locus YDR334W, strain swr1, hits give low values 1.01 | locus YDR335W, strain msn5, hits give low values 1.02 | locus YDR363W, strain ESC2, hits give low values 0.961 | locus YDR392W, strain spt3, hits give low values 0.934 | locus YEL003W, strain gim4, hits give low values 1 | locus YEL037C, strain rad23, hits give low values 1.01 | locus YEL061C, strain CIN8 (second series), hits give low values 1.01 | locus YER002W, strain NOP16, hits give low values 0.996 | locus YER015W, strain faa2, hits give low values 0.999 | locus YER016W, strain bim1, hits give low values 1.02 | locus YER111C, strain swi4, hits give low values 0.999 | locus YER155C, strain BEM2 (second series), hits give low values 1 | locus YFR010W, strain ubp6, hits give low values 1.01 | locus YGL167C, strain pmr1, hits give low values 1.01 | locus YGL173C, strain kem1, hits give low values 1 | locus YGL227W, strain vid30, hits give low values 1.01 | locus YGL240W, strain doc1, hits give low values 0.986 | locus YGL253W, strain hxk2, hits give low values 1.03 | locus YGR078C, strain PAC10, hits give low values 0.994 | locus YGR229C, strain SMI1, hits give low values 1.03 | locus YHR013C, strain ard1, hits give low values 0.997 | locus YHR027C, strain rpn1, hits give low values 1 | locus YHR030C, strain SLT2, hits give low values 0.98 | locus YHR079C, strain IRE1, hits give low values 0.96 | locus YHR142W, strain chs7, hits give low values 1.05 | locus YJL092W, strain hpr5, hits give low values 1.01 | locus YJL095W, strain BCK1 (second series), hits give low values 1 | locus YJL095W, strain BCK1, hits give low values 0.978 | locus YJL115W, strain asf1, hits give low values 1.01 | locus YJL129C, strain trk1, hits give low values 0.999 | locus YJL154C, strain vps35, hits give low values 1.01 | locus YJL164C, strain tpk1, hits give low values 1 | locus YJL166W, strain qcr8, hits give low values 1.02 | locus YJL187C, strain SWE1, hits give low values 1.02 | locus YJR066W, strain TOR1, hits give low values 0.924 | locus YJR075W, strain HOC1, hits give low values 1.05 | locus YKL160W, strain elf1, hits give low values 1 | locus YKR026C, strain gcn3, hits give low values 1.01 | locus YKR091W, strain srl3, hits give low values 1.01 | locus YLL001W, strain dnm1, hits give low values 0.996 | locus YLL026W, hits give low values 1 | locus YLL041C, strain sdh2, hits give low values 1.01 | locus YLR027C, strain aat2, hits give low values 0.993 | locus YLR113W, strain HOG1, hits give low values 1.01 | locus YLR221C, strain rsa3, hits give low values 0.991 | locus YLR258W, strain gsy2, hits give low values 1.01 | locus YLR262C, strain YPT6 (second series), hits give low values 1.02 | locus YLR320W, strain mms22, hits give low values 1.01 | locus YLR342W, strain FKS1, hits give low values 1.01 | locus YLR357W, strain rsc2, hits give low values 1 | locus YLR370C, strain arc18, hits give low values 1.01 | locus YLR384C, strain iki3, hits give low values 0.981 | locus YML120C, strain ndi1, hits give low values 1 | locus YMR058W, strain fet3, hits give low values 1.01 | locus YMR125W, strain sto1, hits give low values 1 | locus YMR129W, hits give low values 1.01 | locus YMR205C, strain PFK2, hits give low values 1.01 | locus YMR231W, strain pep5, hits give low values 0.998 | locus YMR307W, strain GAS1, hits give low values 1.03 | locus YNL071W, strain lat1, hits give low values 1.02 | locus YNL153C, strain GIM3, hits give low values 1.2 | locus YNL175C, strain NOP13, hits give low values 0.974 | locus YNL183C, strain NPR1, hits give low values 0.94 | locus YNL197C, strain WHI3, hits give low values 0.979 | locus YNL209W, strain ssb2, hits give low values 0.994 | locus YNL224C, strain SQS1, hits give low values 0.99 | locus YNL248C, strain rpa49, hits give low values 1.04 | locus YNL322C, strain KRE1 (second series), hits give low values 0.994 | locus YNR049C, strain mso1, hits give low values 0.999 | locus YOR001W, strain rrp6, hits give low values 0.979 | locus YOR070C, strain gyp1, hits give low values 0.991 | locus YOR080W, strain dia2, hits give low values 0.986 | locus YOR083W, strain WHI5 (second series), hits give low values 1.02 | locus YOR083W, strain WHI5, hits give low values 0.999 | locus YOR106W, strain vam3, hits give low values 0.99 | locus YOR231W, strain MKK1, hits give low values 0.966 | locus YOR265W, strain rbl2, hits give low values 1.01 | locus YOR270C, strain vph1, hits give low values 1 | locus YOR290C, strain snf2, hits give low values 0.98 | locus YPL051W, strain arl3, hits give low values 1 | locus YPL078C, strain atp4, hits give low values 1.01 | locus YPL106C, strain sse1, hits give low values 0.967 | locus YPL240C, strain hsp82, hits give low values 1.01 | locus YPL256C, strain CLN2, hits give low values 0.989
